From the supplement of paper PMC7411640
Structures can show the parent of a compound that is named as a salt.

System: MDA-MB-468
Experiment: phospho-S6 immunofluorescence (DAPI-normalised), per-plate z-score; higher = higher phospho-S6 signal (less pathway suppression)
Settings: co-treatment: GDC0941 450 nM; 24 h
Method: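 GPCR-targeted compound library (MedChemExpress HY-L006) tested on MDA-MB-468 PTEN-null TNBC cells in 384-well plates at 0.1, 1 or 10 uM, combined with vehicle, GDC0941 450 nM or lapatinib 1 uM, for 24 h. Phospho-S6 (S240/244) immunofluorescence normalised to DAPI and expressed as a per-plate z-score; values are the mean of biological triplicates.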

Compound	phospho-S6 immunofluorescence (z-score)
OCCN1CCN(CCCN2c3ccccc3Sc3ccc(Cl)cc32)CC1 [Perphenazine] (compound 10 µM)	-1.28
C[C@@H]1C[C@H]2[C@@H]3CCC4=CC(=O)C=C[C@]4(C)[C@@]3(Cl)[C@@H](O)C[C@]2(C)[C@@]1(OC(=O)c1ccco1)C(=O)CCl [Mometasone furoate] (compound 10 µM)	-0.46
CN1CCC(=C2c3ccccc3C=Cc3ccccc32)CC1 [Cyproheptadine (hydrochloride)] (compound 10 µM)	-0.64
O=C1NCCN1CCN1CCC(c2cn(-c3ccc(F)cc3)c3ccc(Cl)cc23)CC1 [Sertindole] (compound 10 µM)	-4.7
CN1CCc2cc(Cl)c(O)cc2[C@@H](c2ccccc2)C1 (compound 10 µM)	-0.98
Cc1c(-c2ccccc2)oc2c(C(=O)OCCN3CCCCC3)cccc2c1=O [Flavoxate (hydrochloride)] (compound 10 µM)	0.25
O=C1Cc2cc(CCN3CCN(c4nsc5ccccc45)CC3)c(Cl)cc2N1 [Ziprasidone (hydrochloride monohydrate)] (compound 10 µM)	-5.1
CN1CCN(C(=O)c2cc3cc(Cl)ccc3[nH]2)CC1 (compound 10 µM)	0.27
CC(C)=CCC[C@](C)(O)[C@H]1CC[C@]2(C)[C@@H]1[C@H](O)C[C@@H]1[C@@]3(C)CC[C@H](O)C(C)(C)[C@@H]3[C@@H](O)C[C@]12C [(20S)-Protopanaxatriol] (compound 10 µM)	-1.71
CC1CCN(CC[C@H]2CCCN2S(=O)(=O)c2cccc(O)c2)CC1 (compound 10 µM)	0.86
CCCN(CCc1cccs1)C1CCc2c(O)cccc2C1 (racemic) [rac-Rotigotine (Hydrochloride)] (compound 10 µM)	-0.62
Cc1ccc(F)cc1C(=O)Nc1ccc(C(=O)N2Cc3cccn3Cc3ccccc32)c(Cl)c1 [Lixivaptan] (compound 10 µM)	-2.79
CN(C)CCSSCCNC(=O)C1CCN(C(=O)CSc2ccc(Cl)cc2)CC1 [6H05 (trifluoroacetate)] (compound 10 µM)	-1.17
Nc1ccc(/C=C/c2cccc(C(=O)O)n2)cc1 (compound 10 µM)	0.9
Cc1nc2n(c(=O)c1CCN1CCC(c3noc4cc(F)ccc34)CC1)CCCC2O (configuration not stated) [Paliperidone] (compound 10 µM)	0.37
OC(CCN1CCCCC1)(c1ccccc1)C1CC2C=CC1C2 (configuration not stated) [Biperiden (Hydrochloride)] (compound 10 µM)	-1.68
COc1cc2nc(N(C)CCCNC(=O)C3CCCO3)nc(N)c2cc1OC (configuration not stated) [Alfuzosin] (compound 10 µM)	0.81
CC(=O)OCC(=O)[C@@]12OC(C)(C)O[C@@H]1C[C@H]1[C@@H]3C[C@H](F)C4=CC(=O)C=C[C@]4(C)[C@@]3(F)[C@@H](O)C[C@@]12C [Fluocinonide] (compound 10 µM)	-0.28
CC1(C)O[C@@H]2C[C@H]3[C@@H]4CCC5=CC(=O)C=C[C@]5(C)[C@H]4[C@@H](O)C[C@]3(C)[C@]2(C(=O)CO)O1 [Desonide] (compound 10 µM)	-0.1
NC(=O)c1ccc[n+]([O-])c1 [Nicotinamide N-oxide] (compound 10 µM)	0.09
Cc1c(Cc2ccc3ccccc3n2)c2cc(F)ccc2n1CC(=O)O (compound 10 µM)	0
Nc1ncnc2c1ncn2C1CCCO1 (configuration not stated) (compound 10 µM)	0.45
COC(=O)[C@H]1[C@H]2C[C@H]3c4[nH]c5ccccc5c4CCN3C[C@H]2CC[C@@H]1O [Rauwolscine (hydrochloride)] (compound 10 µM)	0.42
CCCCCCCCOc1ccccc1C(=O)Nc1ccc(C(=O)OCC[N+](C)(CC)CC)cc1 [Otilonium (bromide)] (compound 10 µM)	-1.43
CN(C)CCOC(C)(c1ccccc1)c1ccccn1 (configuration not stated) [Doxylamine (succinate)] (compound 10 µM)	0.33
Cc1noc(-c2ccc(-c3ccc(CC(=O)O)cc3)cc2)c1NC(=O)OC(C)c1ccccc1Cl (configuration not stated) (compound 10 µM)	0.23
CC(=O)N[C@H](Cc1ccc2ccccc2c1)C(=O)N[C@H](Cc1ccc(Cl)cc1)C(=O)N[C@H](Cc1cccnc1)C(=O)N[C@@H](CO)C(=O)N(C)[C@@H](Cc1ccc(O)cc1)C(=O)N[C@H](CC(N)=O)C(=O)N[C@@H](CC(C)C)C(=O)N[C@@H](CCCCNC(C)C)C(=O)N1CCC[C@H]1C(=O)N[C@H](C)C(N)=O [Abarelix] (compound 10 µM)	0.77
